In PubChem BioAssay (Tox21):
Several values for one entry are separate records, joined by “and”; a condition that tells them apart may be missing. Equal entries are not always repeated. Records with an inconclusive call do not appear. Entries that show only a call come without a potency. Values without a mark were called inactive. Activity calls are given as the source filed them. The call rests on the fitted dose curve; in most records, active means well fitted cell-killing curve with a large enough effect in the repeat runs; inconclusive means weak or mixed curves, or effect the other way; inactive means flat fitted curve, though single readings scatter.

How the values were obtained:
[1] = cAMP Responsive Elements (CRE) small molecule antagonists, cell-based qHTS assay: qHTS cell viability counter screen (AID 2060913); further: nearly all actives have a fitted effect of over 40% in size
Summary of the method: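 CRE-bla HEK293T cells (2,000/well, 18 h) given compound plus NKH477 0.25 uM final for 3 h at 37C; viability counter-screen by CellTiter-Glo luminescence in same wells after 30 min.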

[2] = cAMP Responsive Elements (CRE) small molecule agonists, cell-based qHTS assay: qHTS cell viability counter screen (AID 2060914);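 further: viability read after 3 h of compound exposure; nearly all actives have a fitted effect of over 50% in size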
Summary of the method: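 HEK 293T CRE-bla; DMEM + 10% dialyzed FBS, 25 mM HEPES; 18 h pre-incubation; compound 3 h, 37 °C/5% CO2; CellTiter-Glo added after reporter read; luminescence after 30 min RT.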
Potency means the concentration at half of the fitted maximal effect.

| Compound | Potency [1] | Potency [2] | viability change, negative = cytotoxic [1] | activity change, negative = cytotoxicity [2] |
| --- | --- | --- | --- | --- |
| OC[C@H]1O[C@@](CO)(O[C@H]2O[C@H](CO)[C@@H](O)[C@H](O)[C@H]2O)[C@@H](O)[C@@H]1O | inactive | inactive |  |  |
| COc1ccc(/C=N/NC(=O)c2ccncc2)cc1OC | inactive | inactive |  |  |
| CC1(C)[C@H]2CC[C@]1(C)C(=O)C2 | inactive | inactive |  |  |
| CCCNC(=O)NS(=O)(=O)c1ccc(Cl)cc1 | inactive | inactive |  |  |
| OC[C@H]1O[C@@H](OCCc2ccc(O)cc2)[C@H](O)[C@@H](O)[C@@H]1O | inactive | inactive |  |  |
| CC(C)(C#N)c1cc(Cn2cncn2)cc(C(C)(C)C#N)c1 | inactive | inactive |  |  |
| CC(=O)Nc1ccc(N)cc1 | inactive | inactive |  |  |
| CC(C)=CCCC(C)CC(=O)O (stereo not given) | inactive | inactive |  |  |
| COCc1c(C(C)C)nc(C(C)C)c(/C=C/[C@@H](O)C[C@@H](O)CC(=O)O)c1-c1ccc(F)cc1 | inactive | inactive |  |  |
| CC(COC(=O)c1ccccc1)OC(=O)c1ccccc1 (stereo not given) | inactive | inactive |  |  |
| CC/C=C/CCCCCCCCCCOC(C)=O | inactive | inactive |  |  |
| C/C=C1\C(=O)C[C@H]2[C@@H]3CCC4=CC(=O)CC[C@]4(C)[C@H]3CC[C@]12C | inactive | inactive |  |  |
| NS(=O)(=O)c1cc2c(cc1Cl)NC=NS2(=O)=O | inactive | inactive |  |  |
| CNCc1ccccc1 | inactive | inactive |  |  |
| CC(C)(C)NCC(O)COc1ccc(NC(=O)NC2CCCCC2)cc1 (stereo not given) | inactive | inactive |  |  |
| CN(C)c1ccc(N=Nc2ccccc2C(=O)O)cc1 | inactive | inactive |  |  |
| CC/C=C\CCOC(C)=O | inactive | inactive |  |  |
| CC1=C(C(=O)O)N2C(=O)[C@@H](NC(=O)[C@H](N)c3ccc(O)cc3)[C@H]2SC1 | inactive | inactive |  |  |
| C=CC(C)(C)CC(=O)OC | inactive | inactive |  |  |
| FC(F)(F)C(F)(F)C(F)(F)C(F)(F)C(F)(F)C(F)(F)C(F)(F)C(F)(F)Br | inactive | inactive |  |  |
| CC(C)(COC(=O)c1ccccc1)COC(=O)c1ccccc1 | inactive | inactive |  |  |
| OC(CCl)CCl | inactive | inactive |  |  |

| Compound | Potency [1] | Potency [2] | viability change, negative = cytotoxic [1] | activity change, negative = cytotoxicity [2] |
| --- | --- | --- | --- | --- |
| C[C@]12CC[C@H]3[C@@H](CCC4=CC(=O)CC[C@@]43C)[C@@H]1CC[C@@H]2C(=O)CO | inactive | inactive |  |  |
| CO[Si](CCCNCCNCCN)(OC)OC | inactive | inactive |  |  |
| O=C1c2c(O)ccc(Nc3ccc(CCO)cc3)c2C(=O)c2c([N+](=O)[O-])ccc(O)c21 | inactive | inactive |  |  |
| NC(=O)Nc1nc2ccccc2[nH]1 | inactive | inactive |  |  |
| CC1CCCC1 | inactive | inactive |  |  |
| O=C(c1ccccc1)c1ccc2n1CCC2C(=O)O (stereo not given) | inactive | inactive |  |  |
| Cc1ccc(Nc2ccc(O)c3c2C(=O)c2ccccc2C3=O)cc1 | inactive | inactive |  |  |
| C[Si](C)=O |  |  | 7.47% [at 8.39 µM] | -0.0708% [at 8.39 µM] |
| C=C(C)C(=O)OCC(C)O (stereo not given) | inactive | inactive |  |  |
| N[C@@H]1CONC1=O | inactive | inactive |  |  |
| CCN(CC)CC1CCCCN1CC(=O)N1c2ccccc2C(=O)Nc2cccnc21 (stereo not given) | inactive | inactive |  |  |
| CCCC(C)CCC(C)=O (stereo not given) | inactive | inactive |  |  |
| O=C(O)CC(C(=O)O)C(CC(=O)O)C(=O)O (stereo not given) | inactive | inactive |  |  |
| CC(=O)Nc1ccc(O)cc1 | inactive | inactive |  |  |
| O=C(O)c1ccc(CO)o1 | inactive | inactive |  |  |
| CC(c1cc2ccccc2s1)N(O)C(N)=O (stereo not given) | inactive | inactive |  |  |
| C=C(C)CCCC | inactive | inactive |  |  |
| c1ccc(CSCc2ccccc2)cc1 | inactive | inactive |  |  |
| CCCCCCC/C=C/C=O | inactive | inactive |  |  |
| CC1=C2[C@H](/C=C(\C)C(=O)O)CC[C@@H](C)[C@H]2CC1 | inactive | inactive |  |  |
| CNC(=O)c1cc(Oc2ccc(NC(=O)Nc3ccc(Cl)c(C(F)(F)F)c3)cc2)ccn1 | inactive | inactive |  |  |
| CCCCC/C=C/C=C/C=O | inactive | inactive |  |  |

| Compound | Potency [1] | Potency [2] | viability change, negative = cytotoxic [1] | activity change, negative = cytotoxicity [2] |
| --- | --- | --- | --- | --- |
| CCC(=O)O[C@]1(C(=O)CCl)[C@@H](C)C[C@H]2[C@@H]3CCC4=CC(=O)C=C[C@]4(C)[C@@]3(F)[C@@H](O)C[C@@]21C | inactive | inactive |  |  |
| CC(CN1c2ccccc2Sc2ccccc21)N(C)C (stereo not given) | inactive | inactive |  |  |
| CC(=O)c1nccs1 | inactive | inactive |  |  |
| CCOCN(C(=O)CS(=O)(=O)O)c1c(C)cccc1CC | inactive | inactive |  |  |
| CO[Si](C)(C)OC | inactive | inactive |  |  |
| CN1CCC(N(Cc2cccs2)c2ccccc2)CC1 | inactive | inactive |  |  |
| CCCC(=O)Nc1ccc(OCC(O)CNC(C)C)c(C(C)=O)c1 (stereo not given) | inactive | inactive |  |  |
| CCCCCCCCCCCCCCCC[N+](C)(C)Cc1ccccc1 | 63.1 µM (active) and 49.4 µM (active) and 33.5 µM (active) | 70.8 µM (active) and 44.1 µM (active) and 26.6 µM (active) |  |  |
| CC1=CC(=C(c2ccc(N)cc2)c2ccc(N)cc2)C=CC1=N |  |  | -2.05% [at 8.39 µM] | -0.199% [at 8.39 µM] |
| C#CC1(O)CC[C@H]2[C@@H]3CCC4=CCCC[C@@H]4[C@H]3CC[C@@]21C (stereo not given in full) | inactive | inactive |  |  |
| CC(=O)[C@@]1(O)CC[C@H]2[C@@H]3C[C@H](C)C4=CC(=O)CC[C@]4(C)[C@H]3CC[C@@]21C | inactive | inactive |  |  |
| O=C1NC(=O)[C@@H]2CC=CC[C@H]12 | inactive | inactive |  |  |
| CC(C)OC(=O)CCCCC(=O)OC(C)C | inactive | inactive |  |  |
| CC(=O)OCc1ccco1 | inactive | inactive |  |  |
| c1ccc2c(c1)ccc1ccccc12 | inactive | inactive |  |  |
| O=C1c2ccccc2C(=O)c2c(O)c(O)cc(O)c21 | inactive | inactive |  |  |
| Clc1ccnc(Cl)n1 | inactive | inactive |  |  |
| Cc1ccc2ccc(Cl)cc2n1 | inactive | inactive |  |  |
| CCCCN1CCCC1C(=O)Nc1c(C)cc(C)cc1C (stereo not given) | inactive | inactive |  |  |
| O=Cc1ccccc1[N+](=O)[O-] | inactive | inactive |  |  |
| Cn1c(=O)c2c(ncn2CCO)n(C)c1=O | inactive | inactive |  |  |
| CCN1CCN(C(=O)N[C@@H](C(=O)N[C@@H]2C(=O)N3[C@@H]2SC(C)(C)[C@H]3C(=O)O)c2ccccc2)C(=O)C1=O | inactive | inactive |  |  |

| Compound | Potency [1] | Potency [2] | viability change, negative = cytotoxic [1] | activity change, negative = cytotoxicity [2] |
| --- | --- | --- | --- | --- |
| O=C1CC2(CCCC2)CC(=O)N1CCNCC1COc2ccccc2O1 (stereo not given) | inactive | inactive |  |  |
| COC(=O)c1sccc1S(N)(=O)=O | inactive | inactive |  |  |
| COc1nc(C)nc(N)n1 | inactive | inactive |  |  |
| NS(=O)(=O)c1cc2c(cc1Cl)CN(C1CCCCC1)C2=O | inactive | inactive |  |  |
| Cc1ccc(C#N)cc1 | inactive | inactive |  |  |
| COc1cc(NC(=O)CC(C)=O)c(OC)cc1Cl | inactive | inactive |  |  |
| C#CCN(C)CCCOc1ccc(Cl)cc1Cl | inactive | inactive |  |  |
| COC(=O)c1ccccc1 | inactive | inactive |  |  |
| OC/C=C/CO | inactive | inactive |  |  |
| c1ccc(CCCc2ccncc2)cc1 | inactive | inactive |  |  |
| Nc1c2ccccc2nc2ccccc12 | inactive | inactive |  |  |
| COC(=O)C1=C(C)NC(C)=C(C(=O)OCCc2ccc(N3CCN(C(c4ccccc4)c4ccccc4)CC3)cc2)C1c1cccc([N+](=O)[O-])c1 (stereo not given) | inactive | inactive |  |  |
| CCCCC(CC)COCCC#N (stereo not given) | inactive | inactive |  |  |
| CCC(N)(CO)CO | inactive | inactive |  |  |
| O=C(/C=C/c1ccc(O)c(O)c1)O[C@@H]1C[C@](O)(C(=O)O)C[C@@H](O)[C@H]1O | inactive | inactive |  |  |
| COc1ccnc2c1CCCCC2S(=O)c1nc2ccccc2[nH]1 (stereo not given) | inactive | inactive |  |  |
| CCN[C@@H]1C[C@H](N)[C@@H](OC2OC(CN)=CCC2N)[C@H](O)[C@H]1O[C@H]1OC[C@](C)(O)[C@H](NC)[C@H]1O (stereo not given in full) |  |  | 1.22% [at 0.349 µM] | 3.46% [at 0.349 µM] |
| C=Cc1ccncc1 | inactive | inactive |  |  |
| CCCCCCCC(=O)OCC(O)CO (stereo not given) | inactive | inactive |  |  |
| CCOCCOCCO | inactive | inactive |  |  |
| CC(C)COC(=O)c1ccc(O)cc1 | inactive | inactive |  |  |
| COc1ccc(CCN(C)CCCN2CCc3cc(OC)c(OC)cc3CC2=O)cc1OC | inactive | inactive |  |  |

| Compound | Potency [1] | Potency [2] | viability change, negative = cytotoxic [1] | activity change, negative = cytotoxicity [2] |
| --- | --- | --- | --- | --- |
| Cc1cccc(C(=O)O)c1[N+](=O)[O-] | inactive | inactive |  |  |
| COc1ccc(C(=O)c2ccccc2O)c(O)c1 | inactive | inactive |  |  |
| CCCCOC(=O)/C=C\C(=O)OCCCC | inactive | inactive |  |  |
| O=C(CC(=O)C(F)(F)F)c1ccccc1 | inactive | inactive |  |  |
| CC(=O)Nc1ccc(/C=N/NC(N)=S)cc1 | inactive | inactive |  |  |
| CCCCCCCCCCCC(=O)OCC | inactive | inactive |  |  |
| CC[C@@]1(O)C(=O)OCc2c1cc1n(c2=O)Cc2c-1nc1ccccc1c2/C=N/OC(C)(C)C | inactive | inactive |  |  |
| C=CC(=O)NC(C)(C)CS(=O)(=O)O | inactive | inactive |  |  |
| Nc1c(Cl)cc(Cl)cc1Cl | inactive | inactive |  |  |
| CCCCCC/C(C=O)=C\c1ccccc1 | inactive | inactive |  |  |
| O=C(O)COc1ccc2ccccc2c1 | inactive | inactive |  |  |
| CC(COc1ccccc1)NN (stereo not given) | inactive | inactive |  |  |
| O=C(O)c1cc(C(=O)O)cc(C(=O)O)c1 | inactive | inactive |  |  |
| C=CCc1ccc(OC)c(OC)c1 | inactive | inactive |  |  |
| COc1ccc2sc(C(=O)Nc3nnn[nH]3)c(OC(C)C)c2c1 | inactive | inactive |  |  |
| Clc1nc(C(Cl)(Cl)Cl)c(Cl)c(Cl)c1Cl | inactive | inactive |  |  |
| O=C1CCN(c2ccccc2)N1 | inactive | inactive |  |  |
| Cc1cc(C2CCCCC2)n(O)c(=O)c1 | inactive | inactive |  |  |
| CCCCC(CC)COC(C)=O (stereo not given) | inactive | inactive |  |  |
| CCCCC(CC)COC(=O)CCCCCCCCC(=O)OCC(CC)CCCC (stereo not given) | inactive | inactive |  |  |
| CC(C)(C)C1CCCCC1O (stereo not given) | inactive | inactive |  |  |
| CCC(=O)Oc1ccc(/C(CC)=C(\CC)c2ccc(OC(=O)CC)cc2)cc1 | inactive | inactive |  |  |
